Cav3 T inh = Cav3.2 calcium influx blockers – cell-based, Fluo-4 calcium fluorescence, FDSS, MLSMR library, primary screen; Voltage-dependent T-type calcium channel subunit alpha-1H (Homo sapiens), O95180; Cav3.2-expressing cells; stronger effect = lower value; B-score at 10 µM; 4% of 100,000 active; AID 449739, 2010;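 active = single-dose well whose peak fluorescence ratio is a statistical outlier from its plate by either plate-standardised score or position-corrected B-score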
CYP2C9 activ = human CYP2C9 activators, primary screen, biochemical, luminescence; Cytochrome P450 2C9 (Homo sapiens), P11712; recombinant CYP2C9, luciferin-H conversion; stronger effect = higher value; factor 1 = untreated enzyme, 0 = blocked; activation factor at 5 µM; 1.4% of 96,000 active; AID 1024, 2008;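 active = activation factor of 2 or more for CYP2C9 at a 5 µM dose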;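 also: 0 = sulfaphenazole-blocked wells and 1 = vehicle-only wells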
PTK2B oligo ant = antagonists of Pyk2 self-association, primary screen, Q293 cells, FERM NanoBiT luminescence, HTS; stronger effect = lower value; z-score (the deposit names both 25 µM and 10 µM); 0.83% of 99,000 active; AID 1347419, 2020;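 active = Z-score of -3 or lower, scaled per plate to the spread of control and sample wells; inactive = z-score above -3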;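 also: negative z-score means lost luminescence so less FERM oligomerization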
CYP2C9 inh = blockers of cytochrome P450 2C9 activity – biochemical, luminescence, ADME assay, primary screen; P11712; 20% of 96,000 active; inhibition, % at 5 µM; CYP2C9 Supersomes, luciferin-H conversion;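 active = blocking of liver enzyme CYP2C9 beyond about 50% at 5 µM, limit read from the data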
CYP2C19 activ = human CYP2C19 activators, primary screen, biochemical, luminescence. Cytochrome P450 2C19 (Homo sapiens), P33261. recombinant CYP2C19, luciferin-H EGE luminescence; stronger effect = higher value; 0 = fully inhibited enzyme, 1 = untreated enzyme. activation factor at 5 µM. 96,000 tested, under 10 active;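 active = activation factor of at least 2 at 5 µM in the primary screen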;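 also: 0 = wells with 2.5 mM tranylcypromine and 1 = vehicle-only wells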
Target sequence (P33261 whole entry, looked up): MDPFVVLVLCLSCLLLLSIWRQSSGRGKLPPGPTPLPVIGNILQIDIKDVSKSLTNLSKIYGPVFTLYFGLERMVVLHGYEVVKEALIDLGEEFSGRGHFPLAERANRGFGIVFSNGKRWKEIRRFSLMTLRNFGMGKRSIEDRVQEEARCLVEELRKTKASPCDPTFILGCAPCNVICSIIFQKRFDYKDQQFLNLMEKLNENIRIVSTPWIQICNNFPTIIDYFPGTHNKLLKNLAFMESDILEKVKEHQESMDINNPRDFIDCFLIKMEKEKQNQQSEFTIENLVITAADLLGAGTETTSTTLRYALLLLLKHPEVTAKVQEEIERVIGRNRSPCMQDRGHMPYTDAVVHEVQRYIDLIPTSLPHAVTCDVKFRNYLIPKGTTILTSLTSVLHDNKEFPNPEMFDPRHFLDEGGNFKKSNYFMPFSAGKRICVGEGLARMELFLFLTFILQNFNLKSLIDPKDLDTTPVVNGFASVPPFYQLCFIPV
CYP2C19 inh = blockers of cytochrome P450 2C19 activity – biochemical, luminescence, ADME assay, primary screen. inhibition, % at 5 µM. 21% of 96,000 active. CYP2C19 Supersomes, luciferin-H EGE luminescence, 30 min. AID 778, 2007. P33261;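 active = CYP2C19 inhibition above a set limit at 5 µM in the primary screen, cut at about 50% in these data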;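 also: plate controls were negative control wells for no effect and 2.5 mM tranylcypromine positive control for full effect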
Numbers without * were called inactive; / = no result given. Sampled rows, rich in hits. Any-hit rate of the full collection: about 27%.

SMILES	Cav3 T inh	CYP2C9 activ	PTK2B oligo ant	CYP2C9 inh	CYP2C19 activ	CYP2C19 inh
COC(=O)CCn1nnc(-c2cccs2)n1	/	1	-0.26	-2	0.2	78*
Cc1ccc(NCCc2ccc(C)nc2)cc1	0.32	0.8	1.1	22	0	96*
CCOC(=O)N1CCN(C(=O)C2CCN(S(=O)(=O)c3cc(Cl)ccc3Cl)CC2)CC1	0.82	2.4*	1.4	-143	0.5	51*
O=C(NCc1ccc(Cl)cc1)C1C2C=CC3(CN(Cc4cccnc4)C(=O)C13)O2 (stereo unspecified)	0.2	0.5	-0.2	53*	0.7	30
Cc1ccc(C(=O)COC(=O)c2ccccc2N2C(=O)C3C4CCC(C4)C3C2=O)cc1C (stereo unspecified)	0.56	1	0.3	-1	1.1	-12
O=C(COc1ccccc1)NNc1c2ccccc2nc2ccccc12	/	3.2*	0.11	-222	0.8	15
O=C(NCc1ccc(Cl)cc1)c1ccccc1Oc1ccccc1	-1.8	0.5	-1.5	54*	0.7	32
Cc1cnn(-c2ccc3nnc(-c4ccc(Br)cc4)n3n2)c1	-0.51	0.9	0.18	14	1	0
C#CCOCCOCCOCCNc1nc(N2CCN(C(=O)C([C@@H](C)CC)n3cc(C(N)COC(=O)C(F)(F)F)nn3)CC2)nc(N2CCN(C(=O)[C@H](CCCCN)n3cc(C(N)[C@H](C)CC)nn3)CC2)n1 (stereo partly specified)	0.26	/	/	/	/	/
CN(C)S(=O)(=O)N1CCN(CC(=O)Nc2cc(Cl)ccc2Cl)CC1	0.5	0.7	0.49	29	0.3	72*
N#CC(c1ccc(Cl)cc1)(c1ncc(C(F)(F)F)cc1Cl)N1CCOCC1 (stereo unspecified)	/	0.8	-0.55	15	0.9	12
N#C/C(=C\c1ccc(Cl)cc1)c1n[nH]c(Cn2cncn2)n1	1.3	0.3	-0.2	68*	0.7	30
CCOc1cc(/C=C(/C#N)C(=O)Nc2ccc(O)cc2)cc(Br)c1O	-7.9*	0.1	-2.1	94*	0.4	61*
COc1ccccc1C1C(C(=O)c2cc3ccccc3o2)=C(O)C(=O)N1CCN1CCOCC1 (stereo unspecified)	0.05	1.2	0.12	-20	1.2	-16
CCc1ccccc1NC(=O)CSc1nc2ccccc2n1CC(=O)N(C)C	-0.75	0.4	-0.33	56*	0.2	79*
O=C(Nn1c(=S)[nH]c2ccccc2c1=O)c1ccncc1	-0.17	0.8	-0.57	18	0.1	85*
COc1ccc(NC(=O)N(CCO)Cc2cc3c(C)cc(C)cc3[nH]c2=O)cc1	-0.077	1	-0.38	1	1	3
Cc1nc(S(=O)(=O)c2ccc(Cl)cc2Cl)nc2c1CCC2	-0.86	1.4	-0.83	-38	0.7	26
CCOC(=O)CC(=O)Nc1ccc(C)cc1	0.37	0.9	-0.07	13	0.9	11
CC(C)C(NS(=O)(=O)c1cccs1)C(=O)NCc1ccc2c(c1)OCO2 (stereo unspecified)	0.4	0.2	/	84*	0.1	94*
Cc1cn(-c2cc(C(=O)Nc3ccc(C)c(NC(=O)C(=O)c4c[nH]c5ccccc45)c3)cc(C(F)(F)F)c2)cn1	-0.48	/	/	/	/	/
Clc1cc(Br)ccc1OCCOCCN1CCOCC1	0.67	1	-0.35	-2	0.2	81*
N/C(=N\OC(=O)c1cc(Cl)ccc1Cl)c1cccnc1	1.2	0.7	-0.67	34	0.3	72*
CCOc1ccc(-c2nnc(-c3snc(-c4ccc(F)cc4)c3N=CN(C)C)o2)cc1	-0.6	1.1	-0.3	-8	1.1	-6
c1ccc(Cn2ncc3ccccc32)cc1	-0.12	0.9	1.1	6	0.8	24
SMILES	Cav3 T inh	CYP2C9 activ	PTK2B oligo ant	CYP2C9 inh	CYP2C19 activ	CYP2C19 inh
COc1ccc(-c2coc3cc4oc(=O)cc(-c5ccccc5)c4cc23)cc1F	/	/	-0.72	/	/	/
C[C@H]1C=C(C(=O)NCc2nc3ccccc3[nH]2)O[C@@H](OCc2ccc(CO)cc2)C1	-0.76	/	/	/	/	/
COc1ccc2sc(N3C(=O)C4CC=C(C)CC4C3=O)nc2c1 (stereo unspecified)	-1.4	0.2	0.13	80*	0.4	61*
CCOc1ccc(C2C(C#N)=C(N)Oc3cc(C)n(CCN(C)C)c(=O)c32)cc1OCC (stereo unspecified)	0.43	0.9	0.2	12	1.1	-7
Cc1ccc2c(c1)N(CC(=O)NCc1cccs1)C(=O)C(C)O2 (stereo unspecified)	-0.41	1.2	0.06	-25	0.5	47
Cc1nn(Cc2ccc(Cl)cc2Cl)c(C)c1NC(=O)c1ccc(COc2cc(Cl)ccc2Cl)o1	-5.2*	0.5	-0.13	47	0.7	32
O=C(c1ccccc1)c1ccc(CN2C(=O)c3ccccc3C2=O)o1	-2.7	0.2	-0.29	85*	0.1	91*
O=[N+]([O-])c1ccc(-c2ccc(/C=N/c3c(-c4ccco4)nc4ccccn34)o2)cc1	/	0.9	0.76	10	1	-3
Cc1ccccc1C(=O)c1cccn1CC(=O)NCc1ccco1	-0.016	0.9	1.1	5	0.9	10
O=C(CSc1n[nH]c(-c2ccc(S(=O)(=O)NC3CCCCC3)cc2)n1)N1CCCC1	-0.33	0.5	-0.2	51*	0.1	87*
CCN(CC)C(=O)CSc1nnc(-c2cc3ccccc3cc2O)n1CC	0.55	1	0.69	-4	1.1	-9
C=CCNc1nc2ccccc2nc1NS(=O)(=O)c1cccs1	-0.012	0.1	0.72	93*	1	-2
CCn1cc(Br)c(C(=O)Nc2cccc(SC)c2)n1	-0.81	0.6	0.42	38	0.2	81*
CCOc1cc(-c2nc(-c3ccc(C)nc3OC)no2)cc(OCC)c1OCC	-0.23	0.2	0.15	76*	0	97*
O=C(Cn1nnc2ccccc2c1=O)N1CCCc2ccccc21	0.002	0.9	0.67	7	0.8	20
COc1ccc(CC(=S)N2CCOCC2)cc1	0.069	0.9	0.63	8	0	96*
Cc1noc(C)c1CSc1ncnc2sc(C)c(C)c12	0.026	0.5	-0.13	49	0.6	37
COc1ccccc1N1CCN(S(=O)(=O)c2ccccc2F)CC1	-3.1	0.4	-0.55	64*	0.4	64*
COc1cccc(NC(=O)CN(c2ccc(C)cc2)S(=O)(=O)c2c(C)nn(C)c2C)c1	0.54	0.2	-1.2	76*	0.3	69*
COC(=O)c1sc(NC(=O)Cc2cccs2)nc1C	0.46	0.4	-1.2	57*	0.6	43
Cc1ccccc1-n1ncc2c(SCC(=O)NCc3cccs3)ncnc21	-1.3	0.7	0.93	34	0.9	11
CCOC(=O)C1=C(C)NC(C)=C(C(=O)OCC)C1C(=O)OCC(=O)N1CCCCC1CC (stereo unspecified)	-0.88	0.3	-0.22	67*	0.4	62*

From PubChem BioAssay
